# Measured values as given in the supplement of paper PMC9135407.
# “And” between values parts separate entries of the source, which are not always exact repeats. Identical values can stand only once. Counter-ions that a name gives are not always drawn. The campaign covered roughly 5,800 compounds. About 620 (11%) showed activity. This excerpt belongs to a sample that is enriched for actives. Unmarked numbers belong to inactive results.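 How the source made its calls: active = score above a cut-off or among the top three wells of a plate; in these data no inactive exceeds 0.85.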
# System: primary human hepatic stellate cells (donor 1)
# Test: scaled lipid accumulation score (0 = DMSO-like, 1 = nortriptyline-like); higher = stronger HSC inactivation (lipid re-accumulation), active = hit call of the paper
# Conditions: 48 h
# [1] = library stock concentration: 1 mM
# [2] = library stock concentration: 10 mM
# [3] = library stock concentration: 3.33 mM
# [4] = library stock concentration: 80 uM
# [5] = library stock concentration: 400 uM
# [6] = library stock concentration: 2 mM
smiles,measurement,setting,value
COc1ccc2cc(C(C#N)OC(=O)CC3OC3c3ccccc3)ccc2c1 (configuration not stated),scaled lipid accumulation score,[1],0.017
C[N+](C)(C)[C@@H](Cc1c[nH]c(=S)[nH]1)C(=O)[O-] [Ergothioneine],scaled lipid accumulation score,library stock concentration: 8.7 mM,≤ -0.006
CN(C)CCCCC(=O)Nc1ccc(NC(=S)NC(=O)c2ccc(C(C)(C)C)cc2)cc1 [Tenovin-6] [listing 1 of 2 here],scaled lipid accumulation score,[1],0.143
same,scaled lipid accumulation score,[2],0.405
CC(=O)Nc1ccc(NC(=S)NC(=O)c2ccc(C(C)(C)C)cc2)cc1 [Tenovin-1],scaled lipid accumulation score,[1],≤ 0
CN(C)CCCCC(=O)Nc1ccc(NC(=S)NC(=O)c2ccc(C(C)(C)C)cc2)cc1 [Tenovin-6] [listing 2 of 2 here],scaled lipid accumulation score,[3],1.18 (active)
"O=C(O)C=Cc1cc(Br)c(Br)c(Br)c1Br [Casein Kinase II Inhibitor III, TBCA]",scaled lipid accumulation score,[3],≤ 0
Cc1cccc(-c2[nH]c(CNc3ccccc3F)nc2-c2ccc3ncnn3c2)n1,scaled lipid accumulation score,[4],≤ -0.001
same,scaled lipid accumulation score,[5],≤ -0.001
same,scaled lipid accumulation score,[6],≤ -0.001
same,scaled lipid accumulation score,[2],≤ -0.001
CCCCCCCCCCCCCCCCOC[C@@H](O)COP(=O)(O)O [1-Hexadecyl Lysophosphatidic Acid],scaled lipid accumulation score,[1],≤ 0
Cc1nc(N=Nc2ccc(C(=O)O)cc2)c(COP(=O)(O)O)c(C=O)c1O,scaled lipid accumulation score,[2],0.139
CCCCCCCCCCCCCCCCCC(=O)NCCS(=O)(=O)O [N-Stearoyl Taurine],scaled lipid accumulation score,[1],0.008
CNC(=O)c1ccc(C)c(-n2c(C)cc(OCc3ccc(F)cc3F)c(Br)c2=O)c1,scaled lipid accumulation score,[4],0.057
same,scaled lipid accumulation score,[5],0.038
same,scaled lipid accumulation score,[6],0.056
same,scaled lipid accumulation score,[3],0.014
same,scaled lipid accumulation score,[2],≤ 0 and ≤ -0.001
CCN(CCCOc1ccc2c(Nc3cc(CC(=O)Nc4cccc(F)c4)[nH]n3)ncnc2c1)CCOP(=O)(O)O [Barasertib],scaled lipid accumulation score,[4],0.022
same,scaled lipid accumulation score,[5],≤ -0.001
same,scaled lipid accumulation score,[6],0.115
same,scaled lipid accumulation score,[2],0.242
"CCC=CCC=CCC=CCCCCCCCCCC(=O)O [11(Z),14(Z),17(Z)-Eicosatrienoic Acid]",scaled lipid accumulation score,[1],≤ 0
Cc1ccc(Sc2ccccc2N2CCNCC2)c(C)c1,scaled lipid accumulation score,[3],0.769
same,scaled lipid accumulation score,[2],0.102
O=S(=O)(c1ccccc1)c1cnc2c(N3CCNCC3)cccc2c1 [listing 1 of 2 here],scaled lipid accumulation score,[2],0.994 (active)
O=S(=O)(c1ccccc1)c1cnc2c(N3CCNCC3)cccc2c1 [listing 2 of 2 here],scaled lipid accumulation score,[3],0.285
CCCCCCC[C@H](O)/C=C/[C@@H]1[C@@H](C/C=C\CCCC(=O)O)[C@@H](O)C[C@H]1O [20-ethyl Prostaglandin F2.alpha.],scaled lipid accumulation score,[1],≤ 0
NC(=O)Nc1cc(-c2cccc(F)c2)sc1C(=O)N[C@H]1CCCNC1 [listing 1 of 2 here],scaled lipid accumulation score,[3],0.879 (active)
NC(=O)Nc1cc(-c2cccc(F)c2)sc1C(=O)N[C@H]1CCCNC1 [listing 2 of 2 here],scaled lipid accumulation score,[4],≤ 0
same,scaled lipid accumulation score,[5],0.06 and ≤ -0.005
same,scaled lipid accumulation score,[6],0.23 and 0.444
same,scaled lipid accumulation score,[2],0.559 and 0.276
NC(=O)Nc1cc(-c2ccccc2)sc1C(N)=O [IKK-2 Inhibitor XI],scaled lipid accumulation score,[3],≤ 0
CNCC(O)c1ccc(O)c(O)c1 (racemic) [(+/-)-Epinephrine hydrochloride],scaled lipid accumulation score,[2],≤ 0
"CCCCC[C@H](O)CC[C@@H]1[C@@H](C/C=C\CCCC(=O)O)[C@@H](O)C[C@H]1O [13,14-dihydro Prostaglandin F2.alpha.]",scaled lipid accumulation score,[1],≤ 0
CCCCC[C@H](O)/C=C/[C@@H]1[C@@H](CCCCCCC(=O)O)[C@@H](O)C[C@H]1O [Prostaglandin F1.alpha.],scaled lipid accumulation score,[1],≤ 0
O=P(O)(O)OC1[C@@H](O)[C@H](O)C(O)[C@H](O)[C@@H]1O (stereo partly drawn) [D-myo-Inositol-3-phosphate (sodium salt)],scaled lipid accumulation score,[1],0.009
Cc1nc(N)sc1-c1ccnc(Nc2ccc(N3CCOCC3)cc2)n1 [listing 1 of 3 here],scaled lipid accumulation score,[2],1.02 (active)
Fc1cc(-c2ccnc(Nc3ccc(-n4cnc(N5CCOCC5)n4)cc3)n2)cc(N2CCOCC2)c1,scaled lipid accumulation score,[4],0.394
same,scaled lipid accumulation score,[5],0.734
same,scaled lipid accumulation score,[6],0.178
same,scaled lipid accumulation score,[2],0.442
Cc1ncc(-c2ccnc(Nc3ccc(S(C)(=O)=O)cc3)n2)n1C(C)C,scaled lipid accumulation score,[4],0.708
same,scaled lipid accumulation score,[5],0.763
same,scaled lipid accumulation score,[6],0.527
same,scaled lipid accumulation score,[3],0.078
same,scaled lipid accumulation score,[2],0.329 and 0.334
Cc1nc(N)sc1-c1ccnc(Nc2ccc(N3CCOCC3)cc2)n1 [listing 2 of 3 here],scaled lipid accumulation score,[2],1.07 (active)
Cc1nc(N)sc1-c1ccnc(Nc2ccc(N3CCOCC3)cc2)n1 [listing 3 of 3 here],scaled lipid accumulation score,[5],≤ -0.005
same,scaled lipid accumulation score,[6],≤ -0.005
same,scaled lipid accumulation score,[3],≤ 0
C[C@@H](O)[C@@H]1NC(=O)[C@H](CCCCN)NC(=O)[C@@H](Cc2c[nH]c3ccccc23)NC(=O)[C@H](Cc2ccccc2)NC(=O)[C@@H](NC(=O)[C@H](N)Cc2ccccc2)CSSC[C@@H](C(=O)N[C@H](CO)[C@@H](C)O)NC1=O [Octreotide],scaled lipid accumulation score,[6],0.006
CC(=O)O/N=C1/C(c2c(O)[nH]c3cc(Br)ccc23)=Nc2ccccc21 [GSK-3 Inhibitor X],scaled lipid accumulation score,[3],≤ 0
O=C1C[C@@H]2[C@@H](CC[C@@H](O)CCc3ccccc3)[C@H](O)C[C@@H]2O1 [Latanoprost Lactone Diol],scaled lipid accumulation score,[1],0.003
O=C(CCCCCCCCCCCCC1CCCC1)Nc1ccc(S(=O)(=O)c2ccc(NC(=O)CCCCCCCCCCCCC3CCCC3)cc2)cc1 [Chaulmosulfone],scaled lipid accumulation score,[2],≤ -0.027
Cc1cc2c(F)c(Oc3ncnn4cc(OC[C@@H](C)O)c(C)c34)ccc2[nH]1,scaled lipid accumulation score,[3],0.023
same,scaled lipid accumulation score,[2],≤ 0
Cc1cc2c(F)c(Oc3ncnn4cc(OC[C@@H](C)OC(=O)[C@H](C)N)c(C)c34)ccc2[nH]1,scaled lipid accumulation score,[3],≤ 0
same,scaled lipid accumulation score,[2],≤ 0
COc1cc2c(Oc3ccc4[nH]c(C)cc4c3F)ncnc2cc1OCCCN1CCCC1 [Cediranib (AZD2171)] [listing 1 of 2 here],scaled lipid accumulation score,[3],1.1 (active)
Cc1cc2c(F)c(Oc3ncnn4cc(OC[C@@H](C)O)c(C)c34)ccc2[nH]1 [Brivanib],scaled lipid accumulation score,[4],≤ -0.009
same,scaled lipid accumulation score,[5],≤ -0.009
same,scaled lipid accumulation score,[6],≤ -0.009
same,scaled lipid accumulation score,[2],≤ -0.009
COc1cc2c(Oc3ccc4[nH]c(C)cc4c3F)ncnc2cc1OCCCN1CCCC1 [Cediranib] [listing 1 of 2 here],scaled lipid accumulation score,[6],1.06 (active)
COc1cc2c(Oc3ccc4[nH]c(C)cc4c3F)ncnc2cc1OCCCN1CCCC1 [Cediranib] [listing 2 of 2 here],scaled lipid accumulation score,[4],0.077
same,scaled lipid accumulation score,[5],0.464
same,scaled lipid accumulation score,[2],0.693
COc1cc2c(Oc3ccc4[nH]c(C)cc4c3F)ncnc2cc1OCCCN1CCCC1 [Cediranib (AZD2171)] [listing 2 of 2 here],scaled lipid accumulation score,[2],0.678
CCCCCCCC/C=C\CCCCCC(=O)O [cis-7-Hexadecenoic Acid],scaled lipid accumulation score,[1],≤ 0
COC(=O)C(C)(N)Cc1ccc(O)cc1 (racemic) [alpha-Methyl-DL-tyrosine methyl ester hydrochloride],scaled lipid accumulation score,[2],≤ -0.019
CN1CCC(CNc2ccc3ncc(-c4cccc(OC(F)(F)F)c4)n3n2)CC1 [listing 1 of 2 here],scaled lipid accumulation score,[6],1.4 (active)
CN1CCC(CNc2ccc3ncc(-c4cccc(OC(F)(F)F)c4)n3n2)CC1 [listing 2 of 2 here],scaled lipid accumulation score,[4],0.117
same,scaled lipid accumulation score,[5],0.23
same,scaled lipid accumulation score,[2],0.47
CN1CCC(CNc2ccc3ncc(-c4cccc(OC(F)(F)F)c4)n3n2)CC1 [SGI-1776 free base],scaled lipid accumulation score,[3],0.774
same,scaled lipid accumulation score,[2],0.181
CCCCC/C=C\C/C=C\C/C=C\C/C=C\CCCC(=O)NC[C@]1(C)CCC[C@]2(C)c3ccc(C(C)C)cc3CC[C@@H]12 [Arachidonic Acid Leelamide],scaled lipid accumulation score,[1],0.002
CCCCCCCCCCCCCCCC(=O)NC(CO)CO [Palmitoyl Serinol],scaled lipid accumulation score,[1],0.026
O=C(Nc1ccncc1)Nc1c(Cl)cc(Cl)cc1Cl [Rho Kinase Inhibitor II],scaled lipid accumulation score,[3],≤ 0
Cc1cc(C)c(Nc2ccnc(Nc3ccc(C#N)cc3)n2)c(C)c1 [Dapivirine (TMC120)] [listing 1 of 2 here],scaled lipid accumulation score,[2],1.08 (active)
Cc1cc(C)c(Nc2ccnc(Nc3ccc(C#N)cc3)n2)c(C)c1 [Dapivirine (TMC120)] [listing 2 of 2 here],scaled lipid accumulation score,[3],0.243
Cc1cc(/C=C/C#N)cc(C)c1Nc1ccnc(Nc2ccc(C#N)cc2)n1 [Rilpivirine],scaled lipid accumulation score,[3],≤ -0.009
same,scaled lipid accumulation score,[2],≤ 0
Cc1ccccc1-c1cccc(N2CCC(N3CCN(C)C(C)C3)CC2)c1 (configuration not stated),scaled lipid accumulation score,[2],1.05 (active)
O=C(O)CCC/C=C\C[C@@H]1[C@@H](/C=C/[C@H](O)CCc2ccccc2)[C@H](O)C[C@@H]1O [15(R)-17-phenyl trinor Prostaglandin F2.alpha.],scaled lipid accumulation score,[1],≤ 0
CNC(=O)[C@@H](Cc1ccccc1)N(C)C(=O)[C@@H](Cc1ccc2ccccc2c1)N(C)C(=O)/C=C/CC(C)(C)N.CNC(=O)[C@@H](Cc1ccccc1)N(C)C(=O)[C@@H](Cc1ccc2ccccc2c1)N(C)C(=O)/C=C/CC(C)(C)N.O=C(O)/C=C/C(=O)O [Tabimorelin],scaled lipid accumulation score,[2],1.3 (active)
CN(Cc1ccccc1)C(=O)[C@H](Cc1ccc2ccccc2c1)NC(=O)[C@@H]1CCCN1C(=O)Nc1ccccc1[N+](=O)[O-],scaled lipid accumulation score,[2],0.005
CN(Cc1ccccc1)C(=O)[C@H](Cc1ccc2ccccc2c1)NC(=O)[C@@H]1C[C@@H](O)CN1C(=O)c1cn(C)c2ccccc12,scaled lipid accumulation score,[2],0.019
CCCCCCCCCCCCC/C=C/[C@@H](O)[C@H](CO)NC(=O)CCCCCCCCCCCCCCC [C16 Ceramide],scaled lipid accumulation score,[1],≤ -0.021
